Consider six molecules from PubChem BioAssay AID652208 (Broad Institute, 2013).

Potency and affinity values are given separately. The source made the active and inactive calls.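 Rule for the calls: active = Loss of cell signal with fitted half-effect dose at or below twice the top valid tested dose; inconclusive = Poor fit, or flat fit from -70 to -30 percent; inactive = Half-effect above limit, rising signal, or flat within 30 percent.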

A short description of this experiment: viability loss in HEK293T cells – cell-based, cherry-picks, cytotoxicity control for HIV Vif inhibitor project, dose response (AID 652208).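 Note: 0% = median neutral control wells and -100% = median staurosporine control wells.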 The following applies: CellTiter-Glo luminescence, 24 h; series mostly up to 26 µM; activity change, negative = cytotoxicity: at the top concentration.
For `CN1CCc2nc3ccc(F)cc3c(C(N)=O)c2C1`, the “activity change, negative = cytotoxicity” value is 4.45% (inactive).
For `O=C(Cc1ccccc1)OCC(=O)c1ccc(F)cc1`, the “activity change, negative = cytotoxicity” value was 6.43% (inactive).
`CC(C)CC(NC(=O)C1CCCCC1)C(=O)N1CCC2(CC1)OCCO2` (stereo unspecified): the “activity change, negative = cytotoxicity” value was 3.21% (inactive).
In the case of `CC(Cc1ccc(O)cc1)NCC(O)c1cc(O)cc(O)c1` (stereo unspecified), the “activity change, negative = cytotoxicity” value was 6.1% (inactive).
With `O=C(NC1(C(F)(F)F)Oc2ccc(Cl)cc2O1)N1CCC2(CC1)OCCO2` (stereo unspecified), the “activity change, negative = cytotoxicity” value is -0.948% (inactive).
Consider `O=C(Cn1ncc2c3ccccc3n(Cc3cccc(Cl)c3)c2c1=O)N1CCC2(CC1)OCCO2`, for which the “activity change, negative = cytotoxicity” value was -16.2% (inactive).
